Source: PubChem BioAssay
MEX-5 binding: C. elegans MEX-5 TCR-2 RNA binding activity; Q9XUB2; MEX-5/FITC-TCR2 RNA binding, fluorescence polarization; stronger effect = lower value; activity score (negative = inhibition of binding), % at 10 µM; 0.38% of 300,000 active; AID 1832;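 active = inhibition past about -25% in most replicates, and total fluorescence under double the plate's negative control median, limit read from the data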;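 note: 0% = DMSO and -100% = 5 µM competing unlabeled TCR2 RNA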
GLD-1 TGE inh: GLD-1-TGE RNA interaction inhibition (C. elegans) | 0.44% of 320,000 active | Q17339 | inhibition, % at 5.96 µM | AID 2280 | purified GLD-1 + fluorescein TGE RNA, fluorescence polarization;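 active = percent inhibition above a per-plate cutoff, the plate mean of test compounds plus 3 SD, cut at about 30% in these data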;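 note: 0% = DMSO wells with GLD-1 and probe and 100% = wells lacking GLD-1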
EBV gp42 inh: inhibitors of Epstein-Barr virus glycoprotein 42 | Fluorescence polarization binding assay, mP read-out | inhibition, % (tested at 21.74 µM) | Q1HVG2 | 0.42% of 220,000 active; in the data active = inhibition above about 50%
Target sequence (Q1HVG2 whole entry, looked up): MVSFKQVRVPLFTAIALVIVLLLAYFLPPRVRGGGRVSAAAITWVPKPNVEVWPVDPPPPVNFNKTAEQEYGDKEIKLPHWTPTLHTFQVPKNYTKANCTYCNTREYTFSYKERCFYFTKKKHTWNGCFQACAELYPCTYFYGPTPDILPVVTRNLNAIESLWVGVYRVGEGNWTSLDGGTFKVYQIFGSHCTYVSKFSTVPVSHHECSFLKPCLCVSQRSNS
MCL1-BIM inh: MCL1-BIM-BH3 interaction inhibition (human); inhibition, % at 10.9 µM; Q07820; GST-MCL1 / FITC-Bim-BH3 fluorescence polarization; 0.68% of 320,000 active;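 active = inhibition above the mean inhibition of all tested compounds plus 3 SD, set per campaign, cut at about 40% in these data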;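 note: 0% = DMSO wells and 100% = unlabeled Bim-BH3 peptide control; higher means more loss of mP so more displacement of Bim peptide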
E coli Lon inh: E. coli protease La inhibition; 0.42% of 360,000 active; purified E. coli Lon protease, fluorescence polarization; inhibition, % at 7.94 µM; P0A9M0; in the data active = inhibition above about 13%, passing the limit was not always enough;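 note: 0% = enzyme with probe and DMSO and 100% = no enzyme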
Bcl-xL primary: Bcl-xL (human) inhibition | GST-Bcl-xL / FITC-Bim BH3 peptide fluorescence polarization | inhibition, % at 10.9 µM | 0.7% of 320,000 active | Q07817;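 active = inhibition above the mean of all tested compounds plus 3 SD, cutoff set per campaign, cut at about 30% in these data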;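 note: 0% = DMSO wells and 100% = unlabeled Bim-BH3 peptide competitor; inhibitors lower millipolarization by displacing the labeled peptide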
Target sequence (Q07817 whole entry, looked up): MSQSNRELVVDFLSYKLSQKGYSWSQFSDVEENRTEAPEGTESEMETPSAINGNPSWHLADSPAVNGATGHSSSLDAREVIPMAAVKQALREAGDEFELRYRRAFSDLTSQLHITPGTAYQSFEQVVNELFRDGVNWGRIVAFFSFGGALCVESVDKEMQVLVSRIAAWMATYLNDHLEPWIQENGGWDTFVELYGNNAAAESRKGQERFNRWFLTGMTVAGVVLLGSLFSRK
E coli Lon conf: confirmation of E. coli Lon protease inhibitors. shares compounds with E coli Lon inh. purified E. coli Lon, fluorescence polarization. inhibition, % at 7.94 µM. 31% of 1,400 active; in the data active = inhibition above about 16%;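 note: 0% = enzyme with probe and DMSO and 100% = no enzyme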
* hit, by the source's call; nt = no result shown; ! = not confirmed by another sample. Most compounds without a hit are left out; they make up all but 1.5% or so of the library.

SMILES	MEX-5 binding	GLD-1 TGE inh	EBV gp42 inh	MCL1-BIM inh	E coli Lon inh	Bcl-xL primary	E coli Lon conf
CCCn1c(C)nc2c(c1=O)c1nc3ccccc3nc1n2CCC1=CCCCC1	-4	10	-18	16	-6	21	nt
O=C(CSCc1cc(=O)n2ccsc2n1)Nc1ccc(F)cc1	-1	1	nt	0	66*	2	3
Cc1cc(N(C)C(=O)c2ccc3c(c2)S(=O)(=O)c2cc(Cl)ccc2C3=O)c(C(F)(F)F)o1	nt	1	nt	nt	2	nt	nt
C/C(N)=C(/C#N)C(=O)COC(=O)C1Cc2ccccc2CN1S(C)(=O)=O (stereo unspecified)	1	6	1	3	16*!	0	2
COC(=O)C1=C(C)NC2=C(C(=O)CCC2)C1c1ccc(-c2ccsc2C(=O)OC)o1 (stereo unspecified)	-1	0	-8	1	18*	6	-27
C=CC[C@H](CC(=O)N(CCO)Cc1ccccc1)C(=O)N[C@H](COC(=O)[C@@H](CC=C)CC(=O)OC(C)(C)C)c1ccccc1	nt	2	nt	nt	20*	nt	11
Oc1ccccc1CNc1ccc(OC(F)(F)F)cc1	2	3	-7	-5	9	-2	nt
CC(=O)Nc1ccccc1-c1ccc(C)o1	1	0	-3	-7	1	1	nt
CN1Cc2c(N3CCOCC3)nc(SCc3ccccc3)c(C#N)c2CC1(C)C	0	21	2	15	45*	16	-5
COc1cc(OC)cc(C(=O)OCc2cc3ccccc3[nH]c2=O)c1	2	4	-1	6	23*	6	-4
CCC/C(=N/NC(=O)c1nnn(-c2nonc2N)c1CN1CCCCC1)c1ccccc1	0	2	nt	6	13*	2	-15
CC(=O)NC(C)(c1ccccc1)c1nc(-c2cc(F)cc(F)c2)cs1 (stereo unspecified)	nt	nt	nt	nt	-5	nt	nt
Clc1ccc(CN(Cc2ccc(Cl)cc2)c2nn[nH]n2)cc1	0	2	-9	5	-4	6	nt
COc1ccc(CNC(NC(=O)c2ccccc2)(C(F)(F)F)C(F)(F)F)cc1	1	2	9	0	30*	-1	3
O=C(N=C1SC2CS(=O)(=O)CC2N1c1ccccc1)c1cccc([N+](=O)[O-])c1 (stereo unspecified)	nt	10	nt	1	8	-3	nt
Cc1cccc(C(=O)Nc2nnc(S(=O)(=O)N(C)Cc3ccco3)s2)c1	-2	4	nt	10	1	5	nt
O=C(c1cccc(S(=O)(=O)N2CCc3ccccc32)c1)N1CCN(c2ccccc2)CC1	nt	nt	nt	nt	3	nt	nt
O=C1CCc2ccc(NS(=O)(=O)c3ccc(F)cc3)cc2N1	1	-3	-18	3	9	3	nt
CCCCn1nnnc1C(c1ccccc1)N1CCN(CCN2CCOCC2)CC1 (stereo unspecified)	nt	nt	nt	nt	15*	nt	0
O=c1oc2cc(O)c(Cl)cc2c2ccccc12	-1	9	-2	-2	-2	3	nt
O=C(COc1ccc(Cl)cc1Br)NC(=O)NC1CCCC1	nt	nt	nt	nt	9	nt	nt
Cc1cc(=O)oc2c(CN3CCCC3)c(O)c(Cl)cc12	-9	30	nt	26	1	25	nt
Cc1cc(C)cc(N2C(=O)CSC2c2ccccn2)c1 (stereo unspecified)	2	-1	7	-1	-3	-1	nt
O=C(O)CCC(=O)N1N=C(c2ccco2)CC1c1ccco1 (stereo unspecified)	1	-6	nt	11	4	4	nt
CNC(=O)CSc1nc2cccnc2n1-c1ccc(F)cc1	2	nt	nt	nt	28*	nt	-11
SMILES	MEX-5 binding	GLD-1 TGE inh	EBV gp42 inh	MCL1-BIM inh	E coli Lon inh	Bcl-xL primary	E coli Lon conf
CCN(CC)S(=O)(=O)c1ccc(N2CCOCC2)c(NC(=O)c2cc3ccccc3o2)c1	nt	nt	nt	nt	30*	nt	-2
Cc1ccc(S(=O)(=O)NNC(=S)Nc2ccccc2)cc1	-2	-3	-6	9	22*	2	-6
Cc1cc(C)cc(C(=O)Nc2ccncc2)c1	3	-9	nt	-6	19*	-7	-5
COc1ccc([N+](=O)[O-])cc1NC(=O)C(C)c1ccccc1 (stereo unspecified)	-2	2	-8	9	22*	1	-1
CC(C)(C)OC(=O)N(CCc1ccccc1)Cc1ccc(OCc2cccc(NC(=O)/C=C/c3ccccc3)c2)cc1	nt	nt	nt	nt	15*	nt	-7
COc1ccc(C(=O)Nc2ccc(S(=O)(=O)Nc3ncccn3)cc2)cc1OC	1	1	-11	-4	21*	0	9
O=C(Nc1nnc([C@@H]2C[C@H](O)[C@@H](CO)O2)s1)c1ccc(Oc2ccccc2)cc1	nt	nt	nt	nt	-7	nt	nt
COc1cccc(-n2c(Cc3cc(=O)[nH]c(=O)[nH]3)nnc2SCC(=O)N2CCCCC2)c1	-5	11	-6	7	16*	9	23*
CC1(C(=O)NS(=O)(=O)c2cccc(F)c2)CCN1C(=O)C1CCCCC1 (stereo unspecified)	nt	nt	nt	nt	-4	nt	nt
Cc1ccc(-c2nnn(CC(=O)N(c3ccc(F)cc3)C(C(=O)NC3CCCC3)c3ccncc3)n2)o1 (stereo unspecified)	-1	-3	nt	1	18*	0	-13
CC(CNC(=O)CCS(=O)(=O)c1ccc2c(c1)NC(=O)CO2)c1ccccc1 (stereo unspecified)	2	1	nt	1	-1	0	nt
CCCCNC(=O)C(NC(=O)c1ccc(=O)[nH]c1)C(=O)c1ccccc1 (stereo unspecified)	nt	nt	nt	nt	-10	nt	nt
Cc1c(CNCCc2ccccc2Cl)c(C(=O)O)c(C)n1-c1ccccc1	1	-1	nt	5	-5	4	nt
Nc1cc2nc[nH]c2cc1N	1	nt	-19	nt	18*	nt	0
Cc1ccccc1CC1CCN(CCCNC(=O)Nc2ccccc2)CC1	0	nt	nt	nt	2	nt	nt
Cc1ccc(C)c(N(CC(=O)NCc2ccco2)C(=O)CNS(=O)(=O)c2ccccc2)c1	0	-1	nt	2	5	6	nt
CCn1c(C)nc2cc(OC)ccc21	-2	3	-28	2	1	6	nt
O=C(CCC1CCCC1)N1CCN(S(=O)(=O)c2ccc(Br)cc2)CC1	nt	5	nt	6	19*	2	-2
CC(=O)c1ccc(NC(=O)CN2C(=O)NC3(CCc4ccccc43)C2=O)cc1 (stereo unspecified)	nt	1	nt	nt	19*	nt	-1
COc1cc2oc(=O)cc(CN3CCN(C(C)=O)CC3)c2cc1Cl	nt	nt	nt	nt	31*	nt	24*
COc1ccc2cc(C#N)c(N3CCOCC3)nc2c1	-11	-5	nt	5	-11	8	nt
CC1CCCCC1NC(=O)COC(=O)c1c2c(nc3ccccc13)/C(=C/c1ccco1)CC2 (stereo unspecified)	-2	1	10	-15	-21	4	nt
